# Compound activity deposited in PubChem BioAssay by National Center for Advancing Translational Sciences (NCATS).
# Pol kappa inh = blocks human DNA polymerase kappa activity | purified Pol kappa, fluorescent DNA synthesis assay, 10 min | Potency, µM (series often up to 107 µM), actives largely listed as inhibitors | hit rate 0.53% among 400,000 | AID 588579
#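 Readout: fluorescence, taken kinetically at 0 and 10 min. Conditions: 10 nM Pol kappa, 15 min RT compound preincubation, 50 nM substrate final. Controls: enzyme-free buffer wells.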
# POLI inh = DNA polymerase iota (human) inhibition; Q9UNA4; AID 588590; hit rate 1% among 390,000; Potency, µM (top dose mostly 115 µM), actives largely listed as inhibitors; Pol iota fluorescent replication assay, 10 min
# Target sequence (Q9UNA4 whole entry, looked up): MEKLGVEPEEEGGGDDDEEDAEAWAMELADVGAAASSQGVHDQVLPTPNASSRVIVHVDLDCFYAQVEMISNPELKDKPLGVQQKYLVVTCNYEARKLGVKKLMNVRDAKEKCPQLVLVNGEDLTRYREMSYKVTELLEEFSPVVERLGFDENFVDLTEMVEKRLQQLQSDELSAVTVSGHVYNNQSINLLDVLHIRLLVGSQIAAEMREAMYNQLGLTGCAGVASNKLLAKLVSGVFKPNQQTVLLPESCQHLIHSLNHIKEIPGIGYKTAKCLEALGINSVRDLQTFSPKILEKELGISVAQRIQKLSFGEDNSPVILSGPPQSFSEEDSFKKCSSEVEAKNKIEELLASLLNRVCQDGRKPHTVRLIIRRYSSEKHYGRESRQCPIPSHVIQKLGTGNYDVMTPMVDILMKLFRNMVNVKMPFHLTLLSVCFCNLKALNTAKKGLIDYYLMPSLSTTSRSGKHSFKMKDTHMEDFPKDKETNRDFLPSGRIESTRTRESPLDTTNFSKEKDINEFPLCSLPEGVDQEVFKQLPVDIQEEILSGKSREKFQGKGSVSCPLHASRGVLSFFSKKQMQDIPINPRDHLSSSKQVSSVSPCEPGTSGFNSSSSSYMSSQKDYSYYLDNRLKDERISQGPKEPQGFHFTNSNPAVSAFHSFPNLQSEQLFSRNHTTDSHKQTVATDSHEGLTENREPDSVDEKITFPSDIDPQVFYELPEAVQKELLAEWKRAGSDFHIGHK
#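 Fluorescent replication assay read twice, at 0 min and 10 min after adding 50 nM (final) substrate. Enzyme (10 nM) and compounds were first incubated 15 min at room temperature; enzyme-free buffer wells were negative controls.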
# WRN inhibitor = blocks human WRN helicase. WRN helicase unwinding, fluorescent forked duplex, kinetic. Q14191. Potency, µM (doses to about 114 µM), actives largely listed as inhibitors. hit rate 0.46% among 360,000; further: nearly all actives have a fitted effect of over 55% in size
#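 Kinetic fluorescence helicase assay: unwinding of a quenched forked DNA duplex (100 nM final) with 2 mM ATP final raises red fluorescence (525/598 nm). Compounds sat 15 min at room temperature with 20 nM WRN beforehand.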
# Pol eta inh = blocks human DNA polymerase eta activity; Q9Y253; recombinant Pol eta, fluorescent DNA replication assay; Potency, µM (top dose mostly 114 µM), hits mostly inhibitors; hit rate 1.2% among 390,000
#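 Fluorescent replication assay: 50 nM final substrate added after a 15 min room-temperature compound preincubation with 10 nM enzyme. Signal taken at 0 min and again at 10 min.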
# FEN1 inh-1 = human FEN1 inhibition. Potency, µM (top dose mostly 114 µM), hits mostly inhibitors. hit rate 0.35% among 390,000. Recombinant FEN1 flap cleavage, fluorescence, 15 min. P39748; further: nearly all actives have a fitted effect of over 65% in size
#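 Enzyme 10 nM, 15 min RT preincubation with compound; start with substrate 50 nM final; reads at 0 and 15 min; qHTS titration, four-parameter Hill fit.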
# POLB inh = inhibitors of human DNA polymerase beta | P06746 | Pol beta primer extension/strand displacement, fluorescence kinetic | Potency, µM (top dose mostly 114 µM), actives largely listed as inhibitors | hit rate 1.3% among 340,000 | AID 485314
#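 Enzyme-only controls used 10 nM Pol beta; buffer lacking enzyme served as negative control. Compound preincubated 15 min, then 50 nM substrate added; 0 and 10 min reads at room temperature.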
# FEN1 inh-2 = confirmation of human FEN1 inhibitors; shares compounds with FEN1 inh-1; FEN1 flap cleavage, TAMRA/BHQ2 fluorogenic DNA substrate; Potency, µM, usual class: inhibitors; hit rate 79% among 880; further: nearly all actives have a fitted effect of over 60% in size
# A number is an active result; . = inactive; ? = inconclusive; / = not tested or not shown; [ ] = remark or other dose. A selection: hits, their analogues and other compounds. The true share with any hit is near 2.4%. The call rests on the fitted dose curve; in most records, active means well fitted curve in the direction sought with a large enough effect; inconclusive means small, poorly fitted or top-dose-only effect, or another doubt; inactive means no such curve, though single readings can be large; an effect the other way counts as inactive or inconclusive.
SMILES,Pol kappa inh,POLI inh,WRN inhibitor,Pol eta inh,FEN1 inh-1,POLB inh,FEN1 inh-2
COc1cc(-c2ccc3ncnc(NCc4nc(C)cs4)c3c2)cc(OC)c1OC,/,/,/,/,/,/,?
COc1cc2c(Cc3ccccc3)cncc2cc1O,89.1µM,.,.[11.6 µM],.,.,/,?
Cc1cc2c([nH]c3ccccc32)c(C)n1,.,.,.,.,.,.,/
COc1ccc(CC(=O)Nc2cccc(-c3ccc4nnc(C)n4n3)c2)cc1,.,.,.,.,.,.,/
Cn1c(=O)oc2cc(S(=O)(=O)N3CCCC(C(=O)NCCc4ccccc4)C3)ccc21 (centres undefined),.,.,/,.,.,.,/
Cc1ccc(/C(N)=N/OC(=O)c2cccs2)cc1,.,.,.,.,.,.,/
CCOC(=O)c1c(CSc2ccccc2)n(C)c2cc(Br)c(OCC(O)CNC(CO)(CO)CO)cc12 (centres undefined),.,?,?,?,44.7µM,?,42.6
Cc1cc(C)cc(N=Cc2ccc([N+](=O)[O-])s2)c1,.,79.4µM,.[11.6 µM],31.6µM,?,?,5.36
COc1ccccc1C(=O)N1c2ccccc2C(C)(c2ccc(Cl)cc2)CC1(C)C (centres undefined),.,.,/,.,.,.,/
COc1cc([C@H]2OC[C@H]3[C@@H]2CO[C@H]3c2ccc(O)c(OC)c2)ccc1O,.,.,.,.,.,/,/
COc1ccc(OC)c(Nc2nc(NCCCN(C)C)nc(N)c2[N+](=O)[O-])c1,?,31.6µM,35.5µM,50.1µM,12.6µM,35.5µM,47.8
CN1CCN(c2cccc(Nc3nn4c(=O)c5ccccc5nc4s3)c2)CC1,/,/,/,/,/,/,42.6
Cc1ccc(NC(=O)CSc2nnc(COc3ccc(Cl)cc3)o2)cc1,.,.,/,.,.,.,/
COc1ccc(-c2noc(N3CCN(c4cccc(Cl)c4)CC3)n2)cc1OC,.,?,/,.,.,.,/
O=c1[nH]c2cnn(-c3ccccc3)c2c(=O)n1O,.,.,.[11.6 µM],?,0.501µM,/,21.3
COc1ccc(C2CC(=O)c3cc(-c4nc(-c5ccc(Cl)cc5)cs4)c(=O)[nH]c3C2)cc1OC (centres undefined),.,.,/,.,.,.,/
COc1ccc(-c2cn3nc(N4CCCC(C(=O)Nc5ccccc5F)C4)sc3n2)cc1 (centres undefined),.,.,/,.,.,?,/
COc1ccc(-c2ccc3ncnc(NCCc4cnc[nH]4)c3c2)cc1OC,/,/,/,/,/,/,30.1
Cc1cccc(Cn2nnc3c(=O)[nH]c(C4CCN(C(=O)c5ccc(F)cc5)CC4)nc32)c1,.,.,/,.,.,.,/
Cc1c2c(cc3c1[nH]c1ccccc13)C=NCC2,.,.,.[11.6 µM],.,50.1µM,/,37.9
CCOC(=O)c1c(-n2cnnn2)sc2c1CCCC2,.,.,.,.,.,.,/
Cc1c2ccncc2cc2c1[nH]c1ccccc12,.,?,.[11.6 µM],.,17.8µM,/,16.9
CCOc1ccc(S(=O)(=O)NCc2cccnc2)cc1NC(=O)c1ccccc1,.,.,.,.,.,/,/
O=C(O)c1ccc(-c2ccc(/C=N/Nc3ccc([N+](=O)[O-])cc3)o2)cc1,.,.,?,50.1µM,.,?,84.9
COC(=O)/C(=C/Nc1ccccc1)[N+](=O)[O-],.,.,.,.,.,.,/
SMILES,Pol kappa inh,POLI inh,WRN inhibitor,Pol eta inh,FEN1 inh-1,POLB inh,FEN1 inh-2
COc1cccc(C2c3c(ncn(CCCN4CCOCC4)c3=N)Oc3ccc4ccccc4c32)c1 (centres undefined),/,/,/,/,/,/,37.9
N#Cc1cccc(NC(=O)N2CCCC3(CCN(C(=O)c4cccc(F)c4)CC3)C2)c1,.,/,/,/,/,/,/
CCOc1ccc(Br)cc1C1=NN(C(C)=O)C(c2ccc([N+](=O)[O-])s2)O1 (centres undefined),.,50.1µM,.[11.6 µM],50.1µM,?,17.8µM,6.75
COC(=O)c1sccc1S(=O)(=O)N1CCN(c2ccccc2OC)CC1,.,.,/,.,.,.,/
COC(=O)C1=C[C@@H](C(=O)OC)C2C3=C(C(=O)[C@@]2(C)NC(=O)c2ccccc2)[C@H](C)n2c(=O)n(-c4ccccc4)c(=O)n2[C@@H]3C1 (some centres undefined),.,.,/,/,.,/,/
COc1ccc(-n2c(=S)[nH]c3cc(C(=O)NCc4ccco4)ccc3c2=O)cc1OC,.,.,.,.,.,.,/
CC1Sc2ccc(S(=O)(=O)N3CCC(C(=O)Nc4ccc(Cl)cc4)CC3)cc2NC1=O (centres undefined),?,?,79.4µM,?,?,?,47.8
NN1C(=O)/C(=C2/Sc3ccccc3N2CCCS(=O)(=O)O)SC1=S,.,?,.,50.1µM,35.5µM,22.4µM,?
CCN=c1scc(-c2cccs2)n1/N=C/c1cc(OC)ccc1O,.,.,.,.,.,.,/
O=C(CN1CCOCC1)NCc1ccc(F)cc1,.,.,.,.,.,.,/
Cc1ccc(OCC(=O)NCC(=O)OCc2cc(=O)n3nc(C(C)C)sc3n2)cc1,.,.,/,.,.,.,/
CN(C)c1ccc(C=c2c3ccccc3n3c2c2c([n+]3C)CCCC2)cc1,.,.,22.4µM,?,22.4µM,/,30.1
